The supplement of paper PMC10849652
Targets with a hit are over-represented here; the source holds about 7,900 in all. About 0.6% of all pairs of compound and target were hits.

Experiments:
Assay in all cases: log2 fold change, soluble protein after heating vs DMSO (PISA); higher = thermal stabilisation; K562 cells, 10 uM, 30 min; active = over 0.2 and 3.5 SD of the protein, either way, in both replicates (recomputed)
[1] = compound: C1=CC=C(C=C1)[C@H](COC2=CC3=C(C=C2)NC(=O)N3)NC(=O)C4=CC=CN(C4=O)CC5=CC(=C(C=C5)F)F
Outline: (§1)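 Values are thermal stability changes relative to control samples and are taken from duplicates. They are stated as log2 fold changes. Before quantification by TMTpro 16plex LC-MS/MS with equalised channel sums, K562 cells at 2×10^6 cells/mL were treated with 10 μM compound for 30 min, heated in aliquots for 3 min across 48°C-58°C, pooled, extracted in PBS with 0.5% NP-40 at 4°C, and centrifuged at 21,000xg for 90 min to give the soluble supernatant.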

[2] = compound: CC1=C(SC2=C1C(=N[C@H](C3=NN=C(N32)C)CC(=O)N)C4=CC=C(C=C4)Cl)C
Outline: as §1

[3] = compound: CC1=C2C(=CC=C1)N=C(N(C2=O)C3=CC=CC=C3C)CN4C=NC5=C(N=CN=C54)N
Outline: as §1

[4] = compound: Cc1sc2c(c1C)C(c1ccc(Cl)cc1)=N[C@@H](CC(=O)OC(C)(C)C)c1nnc(C)n1-2
Outline: as §1

[5] = compound: c1ccc([C@@H]2C[C@H]2NC2CCNCC2)cc1
Outline: as §1

Measured: log2 fold change

TRAPPC3 (UniProt O43617)
inactive: [1] -0.025 | [2] 0.03 | [3] 0.036 | [4] -0.024 | [5] 0.007

VPS33B (UniProt Q9H267)
UniProt Q9H267, sequence (Q9H267 whole entry, looked up): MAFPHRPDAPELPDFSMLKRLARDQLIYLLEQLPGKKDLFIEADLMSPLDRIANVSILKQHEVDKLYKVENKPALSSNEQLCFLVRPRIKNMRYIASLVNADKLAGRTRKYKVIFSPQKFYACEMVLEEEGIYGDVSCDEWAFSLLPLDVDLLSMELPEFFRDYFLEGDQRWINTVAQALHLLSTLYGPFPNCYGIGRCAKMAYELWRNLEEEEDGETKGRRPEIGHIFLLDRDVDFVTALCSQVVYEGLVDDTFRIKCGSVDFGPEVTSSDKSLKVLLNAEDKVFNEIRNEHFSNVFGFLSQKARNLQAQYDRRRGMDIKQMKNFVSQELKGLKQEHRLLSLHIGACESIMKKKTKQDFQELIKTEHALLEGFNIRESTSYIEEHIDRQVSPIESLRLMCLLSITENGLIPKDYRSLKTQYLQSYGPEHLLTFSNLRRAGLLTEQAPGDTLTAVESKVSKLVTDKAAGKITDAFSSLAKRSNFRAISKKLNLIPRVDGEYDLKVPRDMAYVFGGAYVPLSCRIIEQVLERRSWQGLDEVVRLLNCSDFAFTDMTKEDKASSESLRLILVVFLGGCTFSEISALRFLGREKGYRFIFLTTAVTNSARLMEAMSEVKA
inactive: [1] -0.102 | [2] 0.021 | [3] 0.03 | [4] 0.008 | [5] -0.064

WDR11 (UniProt Q9BZH6)
inactive: [1] -0.076 | [2] 0.067 | [3] 0.111 | [4] 0.05 | [5] 0.023

WASHC3 (UniProt Q9Y3C0)
inactive: [1] 0.015 | [2] -0.022 | [3] 0.045 | [4] -0.001 | [5] 0.028

TMEM161A (UniProt Q9NX61)
UniProt Q9NX61, sequence (Q9NX61 whole entry, looked up): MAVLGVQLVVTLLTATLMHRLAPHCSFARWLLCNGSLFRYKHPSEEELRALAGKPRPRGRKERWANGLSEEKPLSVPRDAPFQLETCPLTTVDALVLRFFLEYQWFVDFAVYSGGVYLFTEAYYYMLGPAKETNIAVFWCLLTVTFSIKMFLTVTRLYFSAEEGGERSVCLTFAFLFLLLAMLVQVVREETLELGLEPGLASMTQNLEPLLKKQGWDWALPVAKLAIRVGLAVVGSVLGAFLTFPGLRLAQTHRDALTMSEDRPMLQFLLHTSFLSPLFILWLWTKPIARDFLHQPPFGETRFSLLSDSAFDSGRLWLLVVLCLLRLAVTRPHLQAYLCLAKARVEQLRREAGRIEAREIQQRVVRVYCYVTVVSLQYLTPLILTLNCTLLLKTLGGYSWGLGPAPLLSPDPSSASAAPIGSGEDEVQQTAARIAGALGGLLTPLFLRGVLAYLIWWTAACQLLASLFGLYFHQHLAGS
inactive: [1] -0.055 | [2] 0.017 | [3] 0.098 | [4] -0.133 | [5] 0.003

UGDH (UniProt O60701)
inactive: [1] 0.025 | [2] 0.052 | [3] 0.103 | [4] -0.04 | [5] -0.038

UGGT1 (UniProt Q9NYU2)
inactive: [1] 0.032 | [2] 0.027 | [3] -0.003 | [4] -0.007 | [5] -0.021

TTC38 (UniProt Q5R3I4)
inactive: [1] 0.046 | [2] 0.049 | [3] 0.032 | [4] -0.061 | [5] -0.016

VWA8 (UniProt A3KMH1)
inactive: [1] -0.03 | [2] 0.023 | [3] 0.091 | [4] -0.044 | [5] -0.052

XPO5 (UniProt Q9HAV4)
inactive: [1] -0.037 | [2] 0.042 | [3] 0.02 | [4] -0.024 | [5] -0.01

WDCP (UniProt Q9H6R7)
inactive: [1] 0.013 | [2] 0 | [3] -0.015 | [4] 0.039 | [5] 0.145

TRMT10C (UniProt Q7L0Y3)
inactive: [1] -0.018 | [2] 0.029 | [3] 0.085 | [4] 0.005 | [5] -0.08

TXN2 (UniProt Q99757)
inactive: [1] 0.027 | [2] 0.144 | [3] 0.039 | [4] -0.079 | [5] -0.067

TOP2A isoform 4 (UniProt P11388)
inactive: [1] 0.157 | [2] -0.322 | [3] -0.703 | [4] 0.252 | [5] 0.002

U2AF1L5 (UniProt P0DN76)
inactive: [1] -0.008 | [3] -0.075 | [4] 0.057

UFL1 (UniProt O94874)
inactive: [1] -0.072 | [2] 0.012 | [3] 0.039 | [4] 0.001 | [5] -0.066

USP14 (UniProt P54578)
inactive: [1] -0.031 | [2] 0.03 | [3] 0.046 | [4] -0.028 | [5] -0.025

XRCC1 (UniProt P18887)
UniProt P18887, sequence (P18887 whole entry, looked up): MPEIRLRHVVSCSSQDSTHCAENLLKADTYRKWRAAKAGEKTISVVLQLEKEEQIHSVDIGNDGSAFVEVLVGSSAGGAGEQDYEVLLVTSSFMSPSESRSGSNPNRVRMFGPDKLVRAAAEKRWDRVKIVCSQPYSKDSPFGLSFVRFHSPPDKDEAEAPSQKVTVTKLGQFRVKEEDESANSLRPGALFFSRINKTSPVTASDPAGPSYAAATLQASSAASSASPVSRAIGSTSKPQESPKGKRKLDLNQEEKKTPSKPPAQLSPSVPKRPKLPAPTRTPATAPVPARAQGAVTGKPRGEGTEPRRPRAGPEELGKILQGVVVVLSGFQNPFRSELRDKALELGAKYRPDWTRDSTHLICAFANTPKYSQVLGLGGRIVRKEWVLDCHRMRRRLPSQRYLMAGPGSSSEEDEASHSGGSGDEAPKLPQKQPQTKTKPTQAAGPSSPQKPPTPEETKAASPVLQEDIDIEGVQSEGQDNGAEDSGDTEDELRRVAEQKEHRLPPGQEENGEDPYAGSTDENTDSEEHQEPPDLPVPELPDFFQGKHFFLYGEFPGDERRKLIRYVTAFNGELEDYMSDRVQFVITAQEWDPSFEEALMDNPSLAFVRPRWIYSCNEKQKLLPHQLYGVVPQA
inactive: [2] 0.091 | [4] 0.07 | [5] 0.062

XPO1 (UniProt O14980)
UniProt O14980, sequence (O14980 whole entry, looked up): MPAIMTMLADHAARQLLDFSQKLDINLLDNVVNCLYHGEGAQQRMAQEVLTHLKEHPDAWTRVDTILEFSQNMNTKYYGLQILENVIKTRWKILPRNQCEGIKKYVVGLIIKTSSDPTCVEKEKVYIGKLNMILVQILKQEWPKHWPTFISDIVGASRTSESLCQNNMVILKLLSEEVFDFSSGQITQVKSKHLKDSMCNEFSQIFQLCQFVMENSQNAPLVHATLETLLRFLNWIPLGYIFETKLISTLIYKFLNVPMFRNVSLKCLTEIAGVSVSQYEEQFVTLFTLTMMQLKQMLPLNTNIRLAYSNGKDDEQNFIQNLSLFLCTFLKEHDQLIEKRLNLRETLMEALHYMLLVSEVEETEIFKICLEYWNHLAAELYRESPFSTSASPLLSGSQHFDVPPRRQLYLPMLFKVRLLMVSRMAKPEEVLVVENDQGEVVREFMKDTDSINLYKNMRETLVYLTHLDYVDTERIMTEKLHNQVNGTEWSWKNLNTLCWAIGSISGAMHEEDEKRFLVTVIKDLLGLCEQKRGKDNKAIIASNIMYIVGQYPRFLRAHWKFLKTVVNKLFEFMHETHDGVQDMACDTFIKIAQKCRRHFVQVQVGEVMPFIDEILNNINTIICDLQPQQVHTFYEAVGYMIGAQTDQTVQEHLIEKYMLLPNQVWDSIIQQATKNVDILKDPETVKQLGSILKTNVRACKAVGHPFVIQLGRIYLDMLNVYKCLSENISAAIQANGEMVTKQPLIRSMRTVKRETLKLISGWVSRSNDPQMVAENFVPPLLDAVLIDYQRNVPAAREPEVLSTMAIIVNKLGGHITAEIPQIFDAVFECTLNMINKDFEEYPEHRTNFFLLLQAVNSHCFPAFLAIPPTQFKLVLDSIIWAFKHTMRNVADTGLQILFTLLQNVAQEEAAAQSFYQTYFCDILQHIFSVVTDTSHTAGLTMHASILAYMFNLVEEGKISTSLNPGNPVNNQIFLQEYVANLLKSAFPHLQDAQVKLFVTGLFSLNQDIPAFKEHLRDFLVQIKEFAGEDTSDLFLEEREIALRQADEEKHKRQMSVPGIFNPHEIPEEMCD
inactive: [1] -0.064 | [2] 0.053 | [3] 0.044 | [4] -0.011 | [5] -0.013

TMEM104 (UniProt Q8NE00)
inactive: [2] 0.001 | [5] 0.24

TSC2 (UniProt P49815)
UniProt P49815, sequence (P49815 whole entry, looked up): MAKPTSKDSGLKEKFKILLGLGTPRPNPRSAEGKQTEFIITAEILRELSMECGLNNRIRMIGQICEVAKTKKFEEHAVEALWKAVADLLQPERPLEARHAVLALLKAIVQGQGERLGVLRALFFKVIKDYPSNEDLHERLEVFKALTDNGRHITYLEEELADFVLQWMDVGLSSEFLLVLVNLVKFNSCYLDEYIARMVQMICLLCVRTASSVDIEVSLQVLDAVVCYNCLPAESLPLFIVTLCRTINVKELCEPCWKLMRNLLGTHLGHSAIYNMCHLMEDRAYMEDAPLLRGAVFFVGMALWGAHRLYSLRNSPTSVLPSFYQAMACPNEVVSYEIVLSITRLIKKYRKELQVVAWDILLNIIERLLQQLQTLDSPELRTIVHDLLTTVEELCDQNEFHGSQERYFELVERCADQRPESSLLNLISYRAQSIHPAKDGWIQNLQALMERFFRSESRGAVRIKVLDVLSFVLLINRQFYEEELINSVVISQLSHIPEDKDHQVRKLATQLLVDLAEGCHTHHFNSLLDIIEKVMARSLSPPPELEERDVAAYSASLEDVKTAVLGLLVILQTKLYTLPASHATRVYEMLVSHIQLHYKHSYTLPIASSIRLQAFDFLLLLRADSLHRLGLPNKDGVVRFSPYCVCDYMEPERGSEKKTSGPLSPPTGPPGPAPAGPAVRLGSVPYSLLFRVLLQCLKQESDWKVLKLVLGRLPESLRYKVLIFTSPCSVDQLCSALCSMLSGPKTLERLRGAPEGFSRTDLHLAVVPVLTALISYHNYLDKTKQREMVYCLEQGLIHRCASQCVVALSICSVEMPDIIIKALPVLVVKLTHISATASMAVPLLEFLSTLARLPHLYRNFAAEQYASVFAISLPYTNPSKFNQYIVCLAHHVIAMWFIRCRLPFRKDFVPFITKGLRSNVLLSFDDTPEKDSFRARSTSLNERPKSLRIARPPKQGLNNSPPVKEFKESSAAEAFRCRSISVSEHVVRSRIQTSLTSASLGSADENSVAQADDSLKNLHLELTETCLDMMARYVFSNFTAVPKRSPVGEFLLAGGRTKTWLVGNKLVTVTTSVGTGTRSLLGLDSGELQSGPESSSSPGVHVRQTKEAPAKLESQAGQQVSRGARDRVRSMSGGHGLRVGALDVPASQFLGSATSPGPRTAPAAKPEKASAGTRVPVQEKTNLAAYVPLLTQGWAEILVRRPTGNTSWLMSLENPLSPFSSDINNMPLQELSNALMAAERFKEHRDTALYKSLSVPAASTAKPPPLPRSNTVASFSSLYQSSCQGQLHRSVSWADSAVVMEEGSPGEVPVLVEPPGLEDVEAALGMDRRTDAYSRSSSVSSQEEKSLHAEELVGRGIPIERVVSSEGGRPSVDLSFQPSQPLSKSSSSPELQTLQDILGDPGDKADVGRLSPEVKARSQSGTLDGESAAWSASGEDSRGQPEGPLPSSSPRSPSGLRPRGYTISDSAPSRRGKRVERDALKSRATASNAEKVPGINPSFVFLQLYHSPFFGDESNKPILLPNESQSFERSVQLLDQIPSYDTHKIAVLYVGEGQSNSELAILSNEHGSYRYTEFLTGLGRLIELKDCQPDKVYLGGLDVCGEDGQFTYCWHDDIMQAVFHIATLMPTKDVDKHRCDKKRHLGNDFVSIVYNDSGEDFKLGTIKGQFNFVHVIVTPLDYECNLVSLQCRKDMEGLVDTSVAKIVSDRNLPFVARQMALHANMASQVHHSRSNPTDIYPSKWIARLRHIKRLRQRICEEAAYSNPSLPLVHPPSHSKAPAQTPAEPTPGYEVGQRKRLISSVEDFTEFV
inactive: [1] 0.062 | [2] 0.099 | [4] -0.044 | [5] 0.317

TRIQK (UniProt Q629K1)
UniProt Q629K1, sequence (Q629K1 whole entry, looked up): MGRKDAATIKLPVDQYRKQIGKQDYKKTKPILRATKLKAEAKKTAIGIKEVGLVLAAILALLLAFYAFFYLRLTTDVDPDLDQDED
inactive: [1] 0.098 | [2] 0.028 | [4] -0.052 | [5] 0.048

TMEM41A (UniProt Q96HV5)
UniProt Q96HV5, sequence (Q96HV5 whole entry, looked up): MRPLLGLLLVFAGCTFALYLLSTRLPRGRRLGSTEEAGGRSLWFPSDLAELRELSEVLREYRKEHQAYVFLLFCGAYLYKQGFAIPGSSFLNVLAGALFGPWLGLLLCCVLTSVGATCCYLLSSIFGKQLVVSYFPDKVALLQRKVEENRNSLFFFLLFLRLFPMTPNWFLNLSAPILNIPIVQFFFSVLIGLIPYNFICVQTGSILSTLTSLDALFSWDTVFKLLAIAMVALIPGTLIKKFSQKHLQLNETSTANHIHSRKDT
inactive: [1] 0.01 | [3] 0.06 | [4] -0.08

VTA1 (UniProt Q9NP79)
inactive: [1] 0.007 | [2] 0.062 | [3] 0.104 | [4] -0.075 | [5] -0.025

UTP20 (UniProt O75691)
inactive: [4] 0.034

UBE3B (UniProt Q7Z3V4)
inactive: [1] -0.081 | [2] -0.147 | [4] -0.214 | [5] 0.172

TMEM179B (UniProt Q7Z7N9)
inactive: [1] -0.065 | [2] 0.081 | [4] 0.005 | [5] -0.024
